# Where two headings read alike, the source gives them in different places.
# Experiments:
# PIKFYVE = details: concentration: 1 μM, replicates: in singlicate; n = 1
# PIM1 = details: concentration: 1 μM, replicates: in singlicate; n = 1
# PIM2 = details: concentration: 1 μM, replicates: in singlicate; n = 1
# PIM3 = details: concentration: 1 μM, replicates: in singlicate; n = 1
# PIP5K1A = details: concentration: 1 μM, replicates: in singlicate; n = 1
# PIP5K1C = details: concentration: 1 μM, replicates: in singlicate; n = 1
# PIP5K2B = details: concentration: 1 μM, replicates: in singlicate; n = 1
# PIP5K2C = test system: T1, PIP5K2C; details: concentration: 1 μM, replicates: in singlicate; n = 1
# T1 construct: gene PIP4K2C
# PKAC-alpha = test system: T2, PKAC-alpha; details: concentration: 1 μM, replicates: in singlicate; n = 1
# T2 construct: gene PRKACA
# PKAC-beta = test system: T3, PKAC-beta; details: concentration: 1 μM, replicates: in singlicate; n = 1
# T3 construct: gene PRKACB
# PKMYT1 = details: concentration: 1 μM, replicates: in singlicate; n = 1
# PKN1 = details: concentration: 1 μM, replicates: in singlicate; n = 1
# PKN2 = details: concentration: 1 μM, replicates: in singlicate; n = 1
# PLK1 = details: n = 1
# PLK2 = details: concentration: 1 μM, replicates: in singlicate; n = 1
# PLK3 = details: concentration: 1 μM, replicates: in singlicate; n = 1
# PLK4 = details: concentration: 1 μM, replicates: in singlicate; n = 1
# PRKCD = details: concentration: 1 μM, replicates: in singlicate; n = 1
# PRKCE = details: concentration: 1 μM, replicates: in singlicate; n = 1
# PRKCH = details: concentration: 1 μM, replicates: in singlicate; n = 1
# [1] = concentration: 1 μM, replicates: in singlicate
# 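Further: KINOMEscan kinase panel screen.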
structure (smiles),measurement,setting,value
COc1ccc(Nc2nccc(N3CCC(NC(=O)Nc4cc(C)ccc4C)C3)n2)cc1 (centres unmarked) [GSK1379741],%Inh,PIKFYVE,0%
same,%Inh,PIM1,0%
same,%Inh,PIM2,0%
same,%Inh,PIM3,0%
same,%Inh,PIP5K1A,1%
same,%Inh,PIP5K1C,25%
same,%Inh,PIP5K2B,10%
same,%Inh,PIP5K2C,9%
same,%Inh,PKAC-alpha,0%
same,%Inh,PKAC-beta,0%
same,%Inh,PKMYT1,0%
same,%Inh,PKN1,0%
same,%Inh,PKN2,0%
same,%Inh,PLK1; [1],0%
same,%Inh,PLK2,0%
same,%Inh,PLK3,0%
same,%Inh,PLK4,0%
same,%Inh,PRKCD,0%
same,%Inh,PRKCE,13%
same,%Inh,PRKCH,0%
c1ccc(-c2n[nH]cc2-c2ccnc3ccccc23)nc1 [GW271431],%Inh,PIKFYVE,0%
same,%Inh,PIM1,8%
same,%Inh,PIM2,0%
same,%Inh,PIM3,3%
same,%Inh,PIP5K1A,0%
same,%Inh,PIP5K1C,0%
same,%Inh,PIP5K2B,15%
same,%Inh,PIP5K2C,4%
same,%Inh,PKAC-alpha,9%
same,%Inh,PKAC-beta,14%
same,%Inh,PKMYT1,3%
same,%Inh,PKN1,12%
same,%Inh,PKN2,0%
same,%Inh,PLK1; [1],0%
same,%Inh,PLK2,0%
same,%Inh,PLK3,0%
same,%Inh,PLK4,0%
same,%Inh,PRKCD,4%
same,%Inh,PRKCE,3%
same,%Inh,PRKCH,9%
O=c1cc(N2CCOCC2)nc2n(Cc3cccc4ccccc34)ccn12 [GSK2333389],%Inh,PIKFYVE,0%
same,%Inh,PIM1,0%
same,%Inh,PIM2,0%
same,%Inh,PIM3,0%
same,%Inh,PIP5K1A,0%
same,%Inh,PIP5K1C,0%
same,%Inh,PIP5K2B,40%
same,%Inh,PIP5K2C,0%
same,%Inh,PKAC-alpha,0%
same,%Inh,PKAC-beta,8%
same,%Inh,PKMYT1,4%
same,%Inh,PKN1,15%
same,%Inh,PKN2,0%
same,%Inh,PLK1; [1],0%
same,%Inh,PLK2,0%
same,%Inh,PLK3,0%
same,%Inh,PLK4,0%
same,%Inh,PRKCD,0%
same,%Inh,PRKCE,0%
same,%Inh,PRKCH,0%
COCCNC(=O)c1ccc(-c2cc(C(=O)NC3CC3)cc(F)c2C)cc1 [GW868318],%Inh,PIKFYVE,43%
same,%Inh,PIM1,15%
same,%Inh,PIM2,3%
same,%Inh,PIM3,29%
same,%Inh,PIP5K1A,1%
same,%Inh,PIP5K1C,0%
same,%Inh,PIP5K2B,0%
same,%Inh,PIP5K2C,0%
same,%Inh,PKAC-alpha,9%
same,%Inh,PKAC-beta,37%
same,%Inh,PKMYT1,10%
same,%Inh,PKN1,0%
same,%Inh,PKN2,20%
same,%Inh,PLK1; [1],66%
same,%Inh,PLK2,46%
same,%Inh,PLK3,33%
same,%Inh,PLK4,34%
same,%Inh,PRKCD,15%
same,%Inh,PRKCE,36%
same,%Inh,PRKCH,0%
CN(C(=O)c1ccc(-c2cc(-c3c[nH]nc3-c3ccccn3)ccn2)cc1)C1CCOCC1 [GW810083],%Inh,PIKFYVE,40%
same,%Inh,PIM1,0%
same,%Inh,PIM2,0%
same,%Inh,PIM3,0%
same,%Inh,PIP5K1A,0%
same,%Inh,PIP5K1C,31%
same,%Inh,PIP5K2B,0%
same,%Inh,PIP5K2C,49%
same,%Inh,PKAC-alpha,0%
same,%Inh,PKAC-beta,0%
same,%Inh,PKMYT1,4%
same,%Inh,PKN1,0%
same,%Inh,PKN2,0%
same,%Inh,PLK1; [1],0%
same,%Inh,PLK2,0%
same,%Inh,PLK3,0%
same,%Inh,PLK4,2%
same,%Inh,PRKCD,24%
same,%Inh,PRKCE,4%
same,%Inh,PRKCH,0%
O=C(NCCNc1ccnc(Nc2ccc(F)cc2)n1)Nc1ccccc1F [GSK1379880],%Inh,PIKFYVE,0%
same,%Inh,PIM1,0%
same,%Inh,PIM2,0%
same,%Inh,PIM3,0%
same,%Inh,PIP5K1A,0%
same,%Inh,PIP5K1C,24%
same,%Inh,PIP5K2B,0%
same,%Inh,PIP5K2C,38%
same,%Inh,PKAC-alpha,8%
same,%Inh,PKAC-beta,0%
same,%Inh,PKMYT1,9%
same,%Inh,PKN1,0%
same,%Inh,PKN2,0%
same,%Inh,PLK1; [1],100%
same,%Inh,PLK2,0%
same,%Inh,PLK3,0%
same,%Inh,PLK4,0%
same,%Inh,PRKCD,0%
same,%Inh,PRKCE,0%
same,%Inh,PRKCH,0%
O=C(c1ccc(-c2cc(-c3c[nH]nc3-c3ccccn3)ccn2)cc1)N1CCOCC1 [GW812171],%Inh,PIKFYVE,0%
same,%Inh,PIM1,24%
same,%Inh,PIM2,0%
same,%Inh,PIM3,15%
same,%Inh,PIP5K1A,0%
same,%Inh,PIP5K1C,0%
same,%Inh,PIP5K2B,0%
same,%Inh,PIP5K2C,67%
same,%Inh,PKAC-alpha,0%
same,%Inh,PKAC-beta,3%
same,%Inh,PKMYT1,6%
same,%Inh,PKN1,0%
same,%Inh,PKN2,0%
same,%Inh,PLK1; [1],0%
same,%Inh,PLK2,14%
same,%Inh,PLK3,28%
same,%Inh,PLK4,0%
same,%Inh,PRKCD,12%
same,%Inh,PRKCE,14%
same,%Inh,PRKCH,0%
COc1cc2ncn(-c3cc(OCc4sccc4Cl)c(C(N)=O)s3)c2cc1OC [GSK448459],%Inh,PIKFYVE,0%
same,%Inh,PIM1,11%
same,%Inh,PIM2,0%
same,%Inh,PIM3,0%
same,%Inh,PIP5K1A,41%
same,%Inh,PIP5K1C,79%
same,%Inh,PIP5K2B,20%
same,%Inh,PIP5K2C,50%
same,%Inh,PKAC-alpha,0%
same,%Inh,PKAC-beta,0%
same,%Inh,PKMYT1,0%
same,%Inh,PKN1,0%
same,%Inh,PKN2,0%
same,%Inh,PLK1; 1 µM,100%
same,%Inh,PLK2,99.5%
same,%Inh,PLK3,99.5%
same,%Inh,PLK4,4%
same,%Inh,PRKCD,0%
same,%Inh,PRKCE,0%
same,%Inh,PRKCH,0%
CCc1nc(-c2cccc(C)c2)c(-c2ccnc(NCc3ccccc3)c2)s1,%Inh,PIKFYVE,0%
same,%Inh,PIM1,21%
same,%Inh,PIM2,0%
same,%Inh,PIM3,25%
same,%Inh,PIP5K1A,0%
same,%Inh,PIP5K1C,14%
same,%Inh,PIP5K2B,38%
same,%Inh,PIP5K2C,0%
same,%Inh,PKAC-alpha,0%
same,%Inh,PKAC-beta,0%
same,%Inh,PKMYT1,5%
same,%Inh,PKN1,14%
same,%Inh,PKN2,0%
same,%Inh,PLK1; [1],0%
same,%Inh,PLK2,7%
same,%Inh,PLK3,6%
same,%Inh,PLK4,0%
same,%Inh,PRKCD,16%
same,%Inh,PRKCE,0%
same,%Inh,PRKCH,0%
COc1ccc(S(=O)(=O)NC2CCN(c3cc(C)nc(Nc4cccc(C#N)c4)n3)CC2)cc1.O=C(O)C(F)(F)F [GSK1653539],%Inh,PIKFYVE,0%
same,%Inh,PIM1,25%
same,%Inh,PIM2,0%
same,%Inh,PIM3,0%
same,%Inh,PIP5K1A,0%
same,%Inh,PIP5K1C,11%
same,%Inh,PIP5K2B,0%
same,%Inh,PIP5K2C,37%
same,%Inh,PKAC-alpha,0%
same,%Inh,PKAC-beta,0%
same,%Inh,PKMYT1,0%
same,%Inh,PKN1,0%
same,%Inh,PKN2,0%
same,%Inh,PLK1; [1],0%
same,%Inh,PLK2,0%
same,%Inh,PLK3,0%
same,%Inh,PLK4,0%
same,%Inh,PRKCD,0%
same,%Inh,PRKCE,0%
same,%Inh,PRKCH,11%

# Source: PMC5540273 (PLoS ONE, 2017)
